Source: PubChem BioAssay (several laboratories)
ERa SRC1 inh: blocks coactivator binding to human estrogen receptor alpha | P03372 | TR-FRET ER-alpha LBD / SRC-1 peptide, estradiol-bound | inhibition, % at 25.6 µM | 1.7% of 86,000 active | AID 629; in the data active = inhibition above about 50%;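 also: 0% = receptor plus peptide control and 100% = peptide only without receptor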
Target sequence (P03372 whole entry, looked up, the tested form may be a part): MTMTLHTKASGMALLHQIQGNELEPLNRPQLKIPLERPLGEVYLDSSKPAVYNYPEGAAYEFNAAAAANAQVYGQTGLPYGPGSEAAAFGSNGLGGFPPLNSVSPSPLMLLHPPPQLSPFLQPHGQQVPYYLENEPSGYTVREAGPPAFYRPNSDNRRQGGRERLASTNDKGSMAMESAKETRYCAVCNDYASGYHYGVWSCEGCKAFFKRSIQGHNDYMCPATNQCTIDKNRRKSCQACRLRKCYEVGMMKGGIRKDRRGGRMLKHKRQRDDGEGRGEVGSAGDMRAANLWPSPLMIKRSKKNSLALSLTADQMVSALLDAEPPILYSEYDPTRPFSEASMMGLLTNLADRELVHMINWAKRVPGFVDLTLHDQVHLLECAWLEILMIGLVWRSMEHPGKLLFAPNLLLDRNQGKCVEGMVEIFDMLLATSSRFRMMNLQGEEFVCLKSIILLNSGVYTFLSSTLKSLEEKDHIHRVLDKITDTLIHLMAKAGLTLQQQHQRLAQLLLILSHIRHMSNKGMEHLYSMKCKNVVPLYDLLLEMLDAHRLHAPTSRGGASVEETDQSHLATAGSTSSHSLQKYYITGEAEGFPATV
Calb biofilm kill: kills Candida albicans biofilms; inhibition, % at 6 µM; C. albicans biofilm + clotrimazole, Alamar Blue; 0.14% of 85,000 active;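 active = inhibition above 20%; inactive = inhibition below 20%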;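 also: preformed 24 hr biofilms exposed to compound for 48 hr; 0% = biofilm without compound and 100% = blank killed by clotrimazole plus chlorhexidine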
ERb coact inh: ER-beta (human) coactivator binding inhibition; Q92731; TR-FRET ER-beta LBD / SRC1-Cy5 peptide binding; receptor agonist-loaded with 1 µM estradiol; inhibition, % at 25.6 µM; 1.3% of 86,000 active;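 active = compounds whose percent inhibition of the receptor-coactivator binding signal exceeds about 50% in the single-dose screen, limit read from the data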;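 also: 0% = receptor plus peptide wells without compound and 100% = peptide-only wells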
ERa coact pot: enhances coactivator binding to human estrogen receptor alpha; P03372; TR-FRET ERalpha-LBD/SRC-Cy5 coactivator binding, 2 h; 100 = basal binding, no effect; coactivator binding (% of control), % at 25.6 µM; 1.3% of 86,000 active; in the data active = activity above about 200%;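 also: binding measured in presence of low estradiol as agonist stimulus; 0% = peptide alone without receptor and 100% = receptor with peptide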
Smad3 inh: Smad3 (human) transcription factor binding inhibition. TR-FRET Smad3/Dy647-FoxH1 peptide binding, europium anti-His. P84022. inhibition, % at 25 µM. 0.29% of 88,000 active;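 active = compounds that reduce the energy-transfer binding signal between the protein and its labelled peptide by more than half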;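 also: 0% = Smad3 plus labelled peptide maximal FRET and 100% = peptide-only background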
Numbers without * were called inactive; / = no result shown; + = active, no number; [ ] = remark or other dose. This is a sample that favours compounds with a hit; in the whole collection about 3.6% have one here.

SMILES	ERa SRC1 inh	Calb biofilm kill	ERb coact inh	ERa coact pot	Smad3 inh
Cn1c(=O)c2c(nc(SCC(=O)c3cccs3)n2Cc2ccc(F)cc2)n(C)c1=O	9	3	35	+[fluorescence artefact?]	5
O=c1c2c([nH]c3ccc(Br)cc13)CCCC2	8	3	6	83	-4
O=c1[nH]c(=O)n(Cc2ccco2)c2c1C(C(F)(F)F)(C(F)(F)F)N=C(Cc1ccccc1)N2	10	2	2	79	17
CSC1=N/C(=C\c2ccccc2F)C(=O)S1	-4	7	-10	108	-10
COc1ccc(CC(=O)OCc2cc3cccc(C)c3[nH]c2=O)cc1	-2	8	8	131	4
O=C(CN1C(=O)c2ccccc2C1=O)Nc1ccc(-c2nc3ccccc3o2)cc1	-2	0	-2	213*	4
Cn1cccc1Cc1nnc(SCC(=O)Nc2ccc3c(c2)OCO3)n1-c1ccc(F)cc1	-4	3	-1	131	8
CCN(CC(=O)Nc1cc(C)nn1-c1nc(C)cc(C)n1)Cc1ccccc1	-6	6	-12	99	-4
CCN(CC)CCOc1nc(C)nc2c1oc1ccccc12	-3	-6	-3	113	1
C#CC(C)(CC)NC(=O)Cn1nnc(-c2ccc(S(C)(=O)=O)cc2)n1 (centres undefined)	0	4	1	96	5
O=c1[nH]c2cc3c(cc2cc1C(c1nnnn1Cc1ccccc1)N1CCCc2ccccc21)OCO3 (centres undefined)	56*[fluorescence artefact?]	3	30	151	-12
N#CC1=C(N)OC2=C(C(=O)CCC2)[C@]12C(=O)N(CC(N)=O)c1ccccc12	-3	-6	2	106	13
Cc1nc2ccc(NC(=O)Cc3cccs3)cc2s1	62*[fluorescence artefact?]	-4	44	60	7
COc1ccc(CCn2c(SCC(=O)Nc3cc(C)on3)nc3ccsc3c2=O)cc1OC	-3	10	1	314*	-312
Cc1ccc(NS(=O)(=O)c2cccc(C(=O)OCC(=O)NCc3ccco3)c2)cc1	53*	/	45	92	3
O=C(Nc1ccc(-c2nc3ncccc3o2)cc1)c1ccc(Br)o1	41	-6	-10	269*[fluorescence artefact?]	-88
CCCC(=O)Nc1ccc2oc(-c3ccncc3)nc2c1	6	6	1	111	-4
Cc1ccc2nc(Nc3nc(=O)c4ccccc4n3C)nc(C)c2c1	60*	1	43	71	-15
COc1cccc(-c2[nH]nc3c2C(c2ccoc2)C(C#N)=C(N)O3)c1 (centres undefined)	50	6	58*	65	2
O=C(Nc1cccc2cccc(NC(=O)c3ccco3)c12)c1ccco1	22	3	52*	62	11
Cc1nc(Oc2cccc(Cl)c2)c2oc3ccccc3c2n1	1	-5	74*[fluorescence artefact?]	93	-6
O=C(C[C@@H](c1ccccc1)N1CCCCC1)c1ccccc1	/	/	/	/	7
COC(=O)Nc1c(-c2ccccc2)nc2ccc(C)cn12	3	2	83*	101	1
Cc1ccc(NC(=O)CN(c2cc(C)cc(C)c2)S(=O)(=O)c2c(C)noc2C)nc1	4	7	5	98	-6
CN(C)S(=O)(=O)c1ccc(/C(O)=C2/C(=O)C(=O)N(CCN3CCCCC3)C2c2cccnc2)cc1 (centres undefined)	-5	3	-2	118	7
SMILES	ERa SRC1 inh	Calb biofilm kill	ERb coact inh	ERa coact pot	Smad3 inh
NC(=O)c1ccc2c(c1)OCCO2	8	3	21	121	-4
CC(C)CN(C(=O)COC(=O)C1c2ccccc2Oc2ccccc21)C1CCS(=O)(=O)C1 (centres undefined)	-9	4	-5	100	1
CC1(C)C(=O)Nc2ccccc2N1C(=O)COC(=O)C12CC3CC(CC(O)(C3)C1)C2	88*[fluorescence artefact?]	6	78*[fluorescence artefact?]	54	-12
O=C(Nc1nc(-c2ccc(S(=O)(=O)N3CCCC3)cc2)cs1)c1cccs1	-31	1	-11	324*[fluorescence artefact?]	8
CCOc1cccc(C(=O)Nc2cccc(-c3nnc(-c4ccc(C)cc4)o3)c2)c1	68*[fluorescence artefact?]	8	60*[fluorescence artefact?]	158	-22
Cn1ncc(N=Cc2ccccc2)c1C(=O)Nc1cccc(Cl)c1	-6	1	-4	106	10
O=[N+]([O-])c1cc(Cc2cc([N+](=O)[O-])c3cccnc3c2O)c(O)c2ncccc12	/	/	/	/	99*
O=C(O)CCc1nc(-c2ccccc2-n2cccc2)no1	/	/	/	/	-4
CCOc1cc(NC(=O)c2cccs2)c(OCC)cc1NC(=O)c1ccco1	8	7	65*	75	-6
O=C(Nc1ccc(O)cc1C(=O)O)c1ccc2c(c1)C(=O)N(Cc1ccco1)C2=O	49	4	54*	34	8
CCOC(=O)c1cnc(SCC(=O)Nc2nnc(CC)s2)nc1N	-8	2	1	235*	6
O=C1[C@H]2[C@@H](C(=O)N1c1cccc3ccccc13)C1(C(=O)c3ccccc3C1=O)N1CCC[C@@H]21	-5	5	3	100	12
Nc1ncnc2oc(-c3ccco3)c(-c3ccco3)c12	94*[fluorescence artefact?]	7	88*[fluorescence artefact?]	13	5
NS(=O)(=O)C1=C(Cl)CC2=NC(CCC(=O)O)=NS(=O)(O)=C2C1	/	/	/	/	16
CC1=CC(=O)CC(C)(C)[C@]1(O)/C=C/C(C)=C/C(=O)O	/	/	/	/	2
Cc1cc(NC(=O)CSc2nnc3c(C)cc4cc(C)c(C)cc4n23)no1	74*[fluorescence artefact?]	3	37	241*[fluorescence artefact?]	-12
CC1(C)CC2CC(C)(CN2S(=O)(=O)c2cccc(N)c2)C1 (centres undefined)	-8	4	0	237*[fluorescence artefact?]	3
COc1cc(C2Nc3cccc4cccc(c34)N2)ccc1OC(C)=O	19	3	46	57	-10
O=C(Nc1sc2c(c1C(=O)O)CCC2)c1ccccc1	79*[fluorescence artefact?]	-5	76*	25	6
c1ccc(Cn2ncc3c2ncn2c(-c4ccncc4)nnc32)cc1	-7	9	-5	110	-6
N#CCCn1cnc2c(=S)nc[nH]c21	-6	1	-6	110	6
NS(=O)(=O)c1cc(Br)c(N=Nc2ccc(O)c3ncccc23)c(Br)c1	/	/	/	/	77*
O=C(O)Cc1ccc(C(=O)c2ccccc2F)s1	4	-6	8	111	-5
Oc1[nH]c2ccccc2c1C1=NCCCC1	82*[fluorescence artefact?]	6	92*[fluorescence artefact?]	27	-9
Nc1nc2c(C(=O)NCc3cccs3)nnn2c2cccc(Cl)c12	/	/	/	/	4
CCOC(=O)c1c(NC(=O)c2ccco2)sc2c1CCCC2	0	7	6	118	7
O=C(Nc1ccc(N2CCOCC2)c(F)c1)c1ccncc1	-12	-5	8	101	-7
CCCCCNC(CC(=O)Nc1ccc(OC)cc1)C(=O)O (centres undefined)	-7	10	1	788*[fluorescence artefact?]	8
